Laboratory results: PubChem BioAssay (EPA / NIEHS)
Values joined by “and” are separate entries in the source; they are usually repeats but may differ in a detail not shown here. Equal values may be shown once. Inconclusive results are not listed. Some compounds were tested as several samples or in several runs, with calls that do not always agree. Active and inactive are the calls of the source. How the source made its calls, unless noted: active means hit-call score of the fitted dose curve at least 0.9, where 1 is the maximum; inactive means score below 0.9.

What was measured:
[1] = target: Retinoic acid receptor RXR-alpha (Homo sapiens) (UniProt P19793); test: ATG_RXRa_TRANS: Attagene TRANS-FACTORIAL HepG2 Assay for human Retinoid X Receptor alpha (RXRa) (AID 2283012; active means hit-call score of the fitted dose curve at least 0.9, where 1 is the maximum)
Method in brief: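 Chimeric NR-GAL4 trans-activation in HepG2, 24 h treatment; reporter transcripts quantified by fluorescence on capillary electrophoresis, analysed for upward change from DMSO.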

[2] = target: human Retinoid X Receptor beta (RXRb), RXRB (gene 6257) (UniProt P28702); test: ATG_RXRb_TRANS: Attagene TRANS-FACTORIAL HepG2 Assay for human Retinoid X Receptor beta (RXRb) (AID 2283013; active means hit-call score of the fitted dose curve at least 0.9, where 1 is the maximum)
Method in brief: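 After a 24 h incubation with test chemical, transfected HepG2 cells carrying NR-Gal4 fusions and GAL4-UAS reporter transcription units yield RNA whose reporter cDNA is FAM-labelled, HpaI-cut and sized by capillary electrophoresis; increases over DMSO are scored.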

[3] = target: human Thyroid Receptor alpha (THRa1), THRA (gene 7067) (UniProt P10827); test: ATG_THRa1_TRANS: Attagene TRANS-FACTORIAL HepG2 Assay for human Thyroid Receptor alpha (THRa1) (AID 2283014; active means hit-call score of the fitted dose curve at least 0.9, where 1 is the maximum)
Method in brief: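 Reporter transcript induction, read by capillary electrophoresis of 6-FAM-labelled RT-PCR products, reflects activity of a transfected THRa1-Gal4 fusion in HepG2 liver cells. Cells were dosed for 24 h; activity was fitted in the positive direction against DMSO.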

[4] = read-out: Interleukin-1 alpha (IL1a), IL1A (gene 3552); test: BSK_BE3C_IL1a: BioMAP Diversity Plus: BE3C Assay for Interleukin-1 alpha (IL1a) Biomarker Activity (AID 2283016); settings: primary human bronchial epithelial cells; actives raise or lower the signal
Method in brief: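 Measured in human lung primary bronchial epithelial cells: IL-1a by ELISA at 24 h after dosing, with bidirectional fitting against DMSO.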

[5] = read-out: Monocyte Chemoattractant Protein-1 (MCP1), CCL2 (gene 6347); test: BSK_3C_MCP1: BioMAP Diversity Plus: 3C Assay for Monocyte Chemoattractant Protein-1 (MCP1) Biomarker Activity (AID 2283017); settings: primary human endothelial cells (HUVEC); actives raise or lower the signal
Method in brief: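 ELISA read-out of MCP-1 from human umbilical vein endothelial cell cultures harvested 24 h post-dosing. Gain or loss of signal was fitted relative to DMSO.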

[6] = read-out: Monocyte Chemoattractant Protein-1 (MCP1), CCL2 (gene 6347); test: BSK_4H_MCP1: BioMAP Diversity Plus: 4H Assay for Monocyte Chemoattractant Protein-1 (MCP1) Biomarker Activity (AID 2283018); settings: primary human endothelial cells (HUVEC); actives raise or lower the signal
Method in brief: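 Primary human umbilical vein endothelium is exposed to chemical for 24 h before MCP-1 is assayed by ELISA. Concentration-response fitted bidirectionally relative to DMSO.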

[7] = read-out: Human Leukocyte Antigen - DR isotype (HLADR), HLA-DRA (gene 3122); test: BSK_3C_HLADR: BioMAP Diversity Plus: 3C Assay for Human Leukocyte Antigen - DR isotype (HLADR) Biomarker Activity (AID 2283019); settings: primary human endothelial cells (HUVEC); actives raise or lower the signal
Method in brief: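 ELISA readout of surface HLA-DR on human umbilical vein endothelium, taken 24 h after chemical treatment. Gain- and loss-of-signal were both fitted relative to DMSO.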

[8] = read-out: Monokine induced gamma interferon (MIG), CXCL9 (gene 4283); test: BSK_3C_MIG: BioMAP Diversity Plus: 3C Assay for Monokine induced gamma interferon (MIG) Biomarker Activity (AID 2283021); settings: primary human endothelial cells (HUVEC); actives raise or lower the signal;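 on AC50: MIG protein level measured by immunoassay in the treated endothelial cultures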
Method in brief: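 ELISA-measured MIG in dosed HUVEC 3C cultures at 24 h, analysed by bidirectional fitting with DMSO defining baseline activity.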

[9] = target: human Vitamin D Receptor (VDR), VDR (gene 7421) (UniProt P11473); test: ATG_VDR_TRANS: Attagene TRANS-FACTORIAL HepG2 Assay for human Vitamin D Receptor (VDR) (AID 2283022; active means hit-call score of the fitted dose curve at least 0.9, where 1 is the maximum)
Method in brief: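 Steps: transfect HepG2 with GAL4-UAS-driven reporter constructs; dose compounds 24 h; isolate RNA, reverse-transcribe, PCR-amplify with 6-FAM-labelled primer extension and HpaI digestion; quantify fragments by capillary electrophoresis relative to DMSO.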

[10] = BSK_3C_SRB: Viability Assessment in the BioMAP Diversity Plus: 3C Assay (AID 2283023); settings: primary human endothelial cells (HUVEC);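 further: fitted both ways against DMSO so a hit may be signal rise or drop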
Method in brief: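 Absorbance at 560 nm of sulforhodamine B-stained (0.1%) total protein served as a cytotoxicity readout in human umbilical vein endothelial cells, 24 h after chemical treatment. Signal was fitted bidirectionally relative to DMSO.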

[11] = read-out: Matrix Metallopeptidase 1 (MMP1), MMP1 (gene 4312); test: BSK_BE3C_MMP1: BioMAP Diversity Plus: BE3C Assay for Matrix Metallopeptidase 1 (MMP1) Biomarker Activity (AID 2283024); settings: primary human bronchial epithelial cells; actives raise or lower the signal
Method in brief: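 In this multiplexed primary-cell system, human bronchial epithelium received chemicals for 24 h before an ELISA for MMP1. Values reflect bidirectional fits normalised to the DMSO baseline.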

[12] = BSK_3C_Vis: BioMAP Diversity Plus: 3C Assay for Morphology Visualization (AID 2283025); settings: primary human endothelial cells (HUVEC);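 further: fitted both ways so gain or loss versus DMSO counts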;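 on AC50: light microscopy image of cell morphology used as background control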
Method in brief: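 Light-microscopy morphology readout, 24 h exposure, human primary umbilical vein endothelium; analysed relative to DMSO with bidirectional fitting.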

[13] = read-out: Pselectin, SELP (gene 6403); test: BSK_4H_Pselectin: BioMAP Diversity Plus: 4H Assay for Pselectin Biomarker Activity (AID 2283026); settings: primary human endothelial cells (HUVEC); actives raise or lower the signal
Method in brief: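 Bidirectional fits against DMSO gave the endpoint. Cells: primary human umbilical vein endothelium, chemical-treated for 24 h before ELISA detection of P-selectin.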

[14] = BSK_4H_SRB: Viability Assessment in the BioMAP Diversity Plus: 4H Assay (AID 2283027); settings: primary human endothelial cells (HUVEC);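 further: cells exposed to compound for 24 h before staining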;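 on AC50: curves fitted both ways versus DMSO so AC50 may be loss or gain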
Method in brief: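 Cytotoxicity read-out in primary human endothelial cells: after 24 h compound exposure, cells were TCA-fixed (10%), stained with 0.1% SRB and absorbance taken at 560 nm. Values fitted in both directions relative to DMSO.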

[15] = BSK_BE3C_SRB: Viability Assessment in the BioMAP Diversity Plus: BE3C Assay (AID 2283028); settings: primary human bronchial epithelial cells;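 on AC50: fitted both ways so AC50 may mark signal gain or loss versus DMSO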
Method in brief: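 Cells (human bronchial epithelial, primary) are treated with chemicals, and after 24 h the parallel cultures are fixed in 10% TCA. These are then stained with 0.1% SRB and read at 560 nm. Gain or loss of signal is fitted relative to DMSO.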

[16] = read-out: Thrombomodulin, THBD (gene 7056); test: BSK_3C_Thrombomodulin: BioMAP Diversity Plus: 3C Assay for Thrombomodulin Biomarker Activity (AID 2283029); settings: primary human endothelial cells (HUVEC); actives raise or lower the signal
Method in brief: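 In a multiplexed primary-cell system, human umbilical vein endothelium received chemical and was assayed 24 h later for thrombomodulin by ELISA. Parallel cultures were SRB-stained (0.1% SRB after 10% TCA fixation, read at 560 nm) to flag cytotoxicity.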

[17] = read-out: E-selectin (Homo sapiens) (UniProt P16581); test: BSK_3C_Eselectin: BioMAP Diversity Plus: 3C Assay for Eselectin Biomarker Activity (AID 2283015); settings: primary human endothelial cells (HUVEC); actives raise or lower the signal
Method in brief: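 ELISA read-out of E-selectin on endothelial monolayers after 24 h chemical treatment. Human umbilical vein primary cells served as the system, with DMSO defining baseline activity for bidirectional fitting.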

[18] = read-out: Interleukin-8 (IL8), CXCL8 (gene 3576); test: BSK_3C_IL8: BioMAP Diversity Plus: 3C Assay for Interleukin-8 (IL8) Biomarker Activity (AID 2283020); settings: primary human endothelial cells (HUVEC); actives raise or lower the signal
Method in brief: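 Using DMSO-treated wells as the baseline, bidirectional curve fitting was applied to ELISA-measured IL-8 from human umbilical vein endothelial cultures sampled 24 h after compound addition.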

[19] = target: human RAR-related Orphan Receptor gamma (RORg), RORC (gene 6097) (UniProt P51449); test: ATG_RORg_TRANS: Attagene TRANS-FACTORIAL HepG2 Assay for human RAR-related Orphan Receptor gamma (RORg) (AID 2283011; active means hit-call score of the fitted dose curve at least 0.9, where 1 is the maximum)
Method in brief: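 First, HepG2 liver cells were transfected with GAL4-UAS-driven reporter constructs and the RORg-Gal4 fusion. Next, they were treated with chemical for 24 h. Finally, reporter mRNA was quantified by RT-PCR and capillary electrophoresis, with upward activity fitted against DMSO.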

Measured: AC50

Chain of human Thyroid Receptor alpha (THRa1), THRA (gene 7067) (P10827 whole entry, looked up, the tested form may be a part): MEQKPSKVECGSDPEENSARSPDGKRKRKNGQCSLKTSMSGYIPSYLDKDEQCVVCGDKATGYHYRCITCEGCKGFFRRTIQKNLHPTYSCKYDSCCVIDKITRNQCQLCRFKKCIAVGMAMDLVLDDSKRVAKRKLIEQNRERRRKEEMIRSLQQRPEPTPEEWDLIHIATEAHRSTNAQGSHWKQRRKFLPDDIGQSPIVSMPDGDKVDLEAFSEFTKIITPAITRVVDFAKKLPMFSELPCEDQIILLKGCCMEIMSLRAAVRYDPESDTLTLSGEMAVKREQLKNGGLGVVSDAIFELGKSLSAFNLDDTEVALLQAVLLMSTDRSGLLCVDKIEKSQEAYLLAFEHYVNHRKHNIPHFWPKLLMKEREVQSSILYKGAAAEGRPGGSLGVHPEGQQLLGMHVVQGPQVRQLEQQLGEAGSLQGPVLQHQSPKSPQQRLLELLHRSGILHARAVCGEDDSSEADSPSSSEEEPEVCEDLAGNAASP
Chain of Retinoic acid receptor RXR-alpha (Homo sapiens) (P19793 whole entry, looked up, the tested form may be a part): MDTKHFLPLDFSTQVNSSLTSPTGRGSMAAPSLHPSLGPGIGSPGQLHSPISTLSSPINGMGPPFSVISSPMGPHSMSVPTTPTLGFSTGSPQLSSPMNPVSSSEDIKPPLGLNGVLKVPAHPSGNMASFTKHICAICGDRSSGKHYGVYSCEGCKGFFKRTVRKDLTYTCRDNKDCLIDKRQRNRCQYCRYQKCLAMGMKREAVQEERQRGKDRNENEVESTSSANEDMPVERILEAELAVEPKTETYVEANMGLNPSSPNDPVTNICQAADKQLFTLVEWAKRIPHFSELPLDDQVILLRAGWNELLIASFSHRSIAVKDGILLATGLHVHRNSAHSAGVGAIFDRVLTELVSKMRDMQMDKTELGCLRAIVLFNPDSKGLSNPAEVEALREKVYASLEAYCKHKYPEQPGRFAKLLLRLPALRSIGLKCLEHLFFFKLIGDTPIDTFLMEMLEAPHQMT
Chain of human Retinoid X Receptor beta (RXRb), RXRB (gene 6257) (P28702 whole entry, looked up, the tested form may be a part): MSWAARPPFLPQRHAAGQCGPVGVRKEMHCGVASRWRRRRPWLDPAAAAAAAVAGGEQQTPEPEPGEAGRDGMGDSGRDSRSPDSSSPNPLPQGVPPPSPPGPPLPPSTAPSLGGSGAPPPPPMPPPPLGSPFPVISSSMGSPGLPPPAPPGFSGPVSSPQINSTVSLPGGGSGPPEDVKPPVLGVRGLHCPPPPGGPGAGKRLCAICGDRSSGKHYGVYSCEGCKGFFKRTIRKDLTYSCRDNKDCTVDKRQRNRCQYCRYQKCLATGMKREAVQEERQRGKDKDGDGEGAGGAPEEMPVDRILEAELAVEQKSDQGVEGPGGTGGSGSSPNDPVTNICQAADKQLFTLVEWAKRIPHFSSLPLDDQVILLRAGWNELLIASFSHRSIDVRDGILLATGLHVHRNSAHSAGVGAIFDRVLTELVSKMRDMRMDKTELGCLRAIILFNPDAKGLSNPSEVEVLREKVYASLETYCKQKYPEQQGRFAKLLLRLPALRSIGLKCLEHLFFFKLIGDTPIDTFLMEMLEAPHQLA
Chain of human Vitamin D Receptor (VDR), VDR (gene 7421) (P11473 whole entry, looked up, the tested form may be a part): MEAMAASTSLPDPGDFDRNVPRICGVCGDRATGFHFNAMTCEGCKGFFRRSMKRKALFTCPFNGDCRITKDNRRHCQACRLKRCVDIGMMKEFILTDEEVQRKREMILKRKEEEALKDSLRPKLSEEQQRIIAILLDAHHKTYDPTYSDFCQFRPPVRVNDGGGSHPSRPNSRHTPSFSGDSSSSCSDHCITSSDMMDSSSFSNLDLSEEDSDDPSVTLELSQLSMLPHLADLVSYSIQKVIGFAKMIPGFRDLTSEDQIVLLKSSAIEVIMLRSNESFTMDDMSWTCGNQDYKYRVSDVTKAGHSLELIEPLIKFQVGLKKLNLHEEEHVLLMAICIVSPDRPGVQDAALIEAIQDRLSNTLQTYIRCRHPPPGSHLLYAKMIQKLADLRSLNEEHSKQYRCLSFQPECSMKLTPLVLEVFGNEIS
Chain of E-selectin (Homo sapiens) (P16581 whole entry, looked up): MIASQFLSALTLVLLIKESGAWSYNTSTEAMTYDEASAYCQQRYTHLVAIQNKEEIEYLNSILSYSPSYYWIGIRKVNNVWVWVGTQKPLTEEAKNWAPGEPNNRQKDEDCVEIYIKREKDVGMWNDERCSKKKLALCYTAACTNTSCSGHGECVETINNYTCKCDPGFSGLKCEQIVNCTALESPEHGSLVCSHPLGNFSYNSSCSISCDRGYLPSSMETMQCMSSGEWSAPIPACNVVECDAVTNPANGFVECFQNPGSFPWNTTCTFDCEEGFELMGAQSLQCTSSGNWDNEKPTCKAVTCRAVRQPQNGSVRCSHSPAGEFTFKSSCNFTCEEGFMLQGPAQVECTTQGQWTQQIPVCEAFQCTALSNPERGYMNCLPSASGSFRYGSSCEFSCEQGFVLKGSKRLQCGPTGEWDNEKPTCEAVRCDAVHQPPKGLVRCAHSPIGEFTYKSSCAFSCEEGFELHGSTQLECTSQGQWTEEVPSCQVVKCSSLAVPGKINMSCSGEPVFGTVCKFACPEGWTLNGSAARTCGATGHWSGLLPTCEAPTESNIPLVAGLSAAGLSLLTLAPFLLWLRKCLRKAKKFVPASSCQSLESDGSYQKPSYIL
Chain of human RAR-related Orphan Receptor gamma (RORg), RORC (gene 6097) (P51449 whole entry, looked up, the tested form may be a part): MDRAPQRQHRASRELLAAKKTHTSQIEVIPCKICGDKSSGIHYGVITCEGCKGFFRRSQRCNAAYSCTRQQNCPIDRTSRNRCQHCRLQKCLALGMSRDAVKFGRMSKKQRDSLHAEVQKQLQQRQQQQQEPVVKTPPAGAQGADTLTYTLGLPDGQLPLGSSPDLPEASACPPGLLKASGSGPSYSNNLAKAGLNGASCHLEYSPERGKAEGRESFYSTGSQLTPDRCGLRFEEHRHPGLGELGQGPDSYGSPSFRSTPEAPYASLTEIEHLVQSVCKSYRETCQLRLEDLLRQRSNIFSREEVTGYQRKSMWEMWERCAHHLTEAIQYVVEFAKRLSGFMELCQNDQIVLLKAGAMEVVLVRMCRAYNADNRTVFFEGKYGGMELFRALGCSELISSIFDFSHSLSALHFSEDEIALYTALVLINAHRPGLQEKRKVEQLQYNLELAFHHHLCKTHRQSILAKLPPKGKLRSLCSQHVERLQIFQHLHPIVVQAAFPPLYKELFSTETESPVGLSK

CO/C=C(/C(=O)OC)c1ccccc1Oc1cc(Oc2ccccc2C#N)ncn1
inactive: [1] | [2] | [3] | [4] | [6] | [8] | [9] | [11] | [12] | [13] | [14] | [15] | [16]
active: [3] 12.2 µM | [5] 29 µM [middle of 4 runs] | [6] 21.1 µM | [7] 19.6 µM [middle of 4 runs] | [8] 38.1 µM and 33.2 µM and 32.7 µM | [10] 20 µM [middle of 4 runs] | [12] 39.6 µM and 42 µM | [13] 31.7 µM and 21.1 µM | [14] 26.7 µM and 16.4 µM and 24.2 µM

O=C(O)COc1nc(Cl)c(Cl)cc1Cl
not listed: [1] | [3] | [16] | [19]
inactive: all other assays above

CCc1nn(C)c(C(=O)NCc2ccc(C(C)(C)C)cc2)c1Cl
active: [3] 0.157 µM | [17] 20 µM | [4] 20 µM | [5] 28.4 µM | [6] 20 µM | [7] 17.3 µM | [18] 20 µM | [8] 34 µM | [10] 25.3 µM | [12] 37.2 µM | [13] 26.9 µM | [14] 33.7 µM | [15] 30.2 µM
inactive: [19] | [11]
